{"source": "PubChem BioAssay AID651616", "about": "(The Scripps Research Institute Molecular Screening Center, 2012)", "note": "The campaign covered roughly 5,600 compounds. About 4,400 (79%) were called active. The set was probably picked from earlier hits. A selection follows. A number with no mark means an inactive call. Cut-off read from the data, not from the text of the source: active = inhibition above about 27%; inactive = the rest.", "data": [{"molecular_target": "Fructose-bisphosphate aldolase (Mycobacterium tuberculosis (strain ATCC 25618 / H37Rv)) (UniProt P9WQA3)", "sequence (P9WQA3 whole entry, looked up)": "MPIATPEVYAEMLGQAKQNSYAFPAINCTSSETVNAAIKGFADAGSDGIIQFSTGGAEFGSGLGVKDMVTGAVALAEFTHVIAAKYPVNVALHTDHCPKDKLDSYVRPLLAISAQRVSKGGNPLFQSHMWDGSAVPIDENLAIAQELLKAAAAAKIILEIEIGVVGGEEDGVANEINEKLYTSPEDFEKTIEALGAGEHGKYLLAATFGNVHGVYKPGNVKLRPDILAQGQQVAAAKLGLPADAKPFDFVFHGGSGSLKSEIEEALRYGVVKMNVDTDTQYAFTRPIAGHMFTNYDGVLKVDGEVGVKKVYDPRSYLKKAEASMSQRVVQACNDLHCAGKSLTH", "test": "M. tuberculosis aldolase blockers, biochemical, fluorescence, strain H37Rv, confirmation (AID 651616);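 note: 0% = vehicle wells and 100% = reference inhibitor wells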", "details": "purified M. tuberculosis FBA, fluorescence read-out, at 1 µM, active compounds read high", "values": [{"smiles": "COCCN(CCOC)c1nc(N)c2c(N)nc3c(c2c1C#N)CC(=O)N3Cc1ccc(Cl)cc1", "inhibition": "89.8% (active)"}, {"smiles": "O=C(Nc1ccc(-c2nnc(-c3ccccc3)o2)cc1)C1CCCO1", "note": "(stereo unspecified)", "inhibition": "1.4%"}, {"smiles": "COc1ccc(C2C3=C(CCCC3=O)N(CC(=O)O)C3=C2C(=O)CCC3)cc1", "inhibition": "128% (active)"}, {"smiles": "CCN(CC)CCCNC(=O)c1cc2c(=O)[nH]c3ccc(C)cc3c2s1", "inhibition": "137% (active)"}, {"smiles": "Fc1ccc(N2N=C(c3cccs3)CC2c2ccco2)c(F)c1", "note": "(stereo unspecified)", "inhibition": "1.22%"}, {"smiles": "O=C(Nc1cccc2ccccc12)N1CCN(Cc2ccc3c(c2)OCO3)CC1", "inhibition": "72.6% (active)"}, {"smiles": "CCc1cc(=O)oc2c(C)c(OCC(=O)N3CC[C@@]4(O)CCCC[C@H]4C3)ccc12", "inhibition": "130% (active)"}, {"smiles": "Cc1cccc2c1-c1sc(C(=O)NCCCN3CCc4ccccc4C3)cc1CO2", "inhibition": "0.47%"}, {"smiles": "COc1nc(N=C(N)N)nc2c(C)cccc12", "inhibition": "108% (active)"}, {"smiles": "CN(C)Cc1c(O)ccc2c(=O)c(-c3ccccc3Cl)coc12", "inhibition": "9.64%"}, {"smiles": "Cc1ccc(C2Nc3ccccc3C(=O)N2CCN2CCNC2=O)cc1", "note": "(stereo unspecified)", "inhibition": "-6.16%"}, {"smiles": "O=C(CCC(=O)N/N=C/c1ccc(Br)o1)N/N=C/c1ccc(Br)o1", "inhibition": "110% (active)"}, {"smiles": "CCOC(=O)COc1nc(C)cc(C(F)(F)F)c1C#N", "inhibition": "39.2% (active)"}, {"smiles": "CN(C(=O)c1cc2c(=O)n3ccccc3nc2s1)C1CCCCC1", "inhibition": "50.9% (active)"}, {"smiles": "CCN(C(=O)Nc1cccc2ccccc12)c1ccccc1", "inhibition": "164% (active)"}, {"smiles": "CCOC(=O)Cn1c(=O)n(Cc2ccc(OC)cc2)c(=O)c2cccnc21", "inhibition": "852% [above what the read-out allows, likely interference] (active)"}, {"smiles": "COCCCNC(=S)N(CCN(C)C)Cc1cc2cc3c(cc2[nH]c1=O)OCCO3", "inhibition": "43.2% (active)"}, {"smiles": "C[C@H]1CN([C@@H](C)CO)C(=O)c2cc(Br)cnc2O[C@H]1CN(C)S(=O)(=O)c1cccs1", "inhibition": "8.79%"}, {"smiles": "CCC(C)N(C(=O)COC(=O)C1C(C(=O)OC)=C(C)NC(C)=C1C(=O)OC)C1CCS(=O)(=O)C1", "note": "(stereo unspecified)", "inhibition": "172% (active)"}, {"smiles": "COc1ccc(-c2cc(C(=O)N(C)Cc3ccccc3)c3ccccc3n2)cc1", "inhibition": "-2.17%"}, {"smiles": "CC(C)(C)OC(=O)NNc1c2ccccc2nc2ccccc12", "inhibition": "-3.52%"}, {"smiles": "Cn1cccc1-c1nc2ccccc2n1C", "inhibition": "13.3%"}, {"smiles": "Cc1cc(=O)oc2c3c(cc(OCC(=O)NCC(O)c4ccccc4)c12)OC(C)(C)CC3", "note": "(stereo unspecified)", "inhibition": "62% (active)"}, {"smiles": "CC(C)C1Nc2c(C(=O)O)cccc2C(Nc2ccccc2C(=O)O)C1(C)C", "note": "(stereo unspecified)", "inhibition": "95.8% (active)"}, {"smiles": "COc1cc(OC)cc(C(=O)Nc2ccc(-c3nc4ccccc4o3)c(O)c2)c1", "inhibition": "148% (active)"}, {"smiles": "COc1ccc2[nH]c3c(=O)n(Cc4ccco4)cnc3c2c1", "inhibition": "8.42%"}, {"smiles": "Oc1ccc(Br)cc1C=Nc1ccc2[nH]ncc2c1", "inhibition": "79.1% (active)"}, {"smiles": "COc1ccc(-c2cc(C(=O)Nc3ccccc3O)c3ccccc3n2)cc1", "inhibition": "133% (active)"}, {"smiles": "CC(C)Cn1c(N)c(C(=O)NCc2cccs2)c2nc3ccccc3nc21", "inhibition": "41.1% (active)"}, {"smiles": "Cc1ccc(-n2c(=O)c(C#N)cc3c(=O)n4ccccc4nc32)cc1C", "inhibition": "21.8%"}, {"smiles": "Cn1nc(-c2ccc(Cl)cc2)c2cc(C(=O)NCc3ccco3)sc21", "inhibition": "47.8% (active)"}, {"smiles": "O=C(c1cc(-c2ccco2)nc2ccccc12)N(Cc1nnc(-c2ccc(Cl)cc2)o1)C1CC1", "inhibition": "120% (active)"}, {"smiles": "CC(=O)N1C(=O)/C(=C2\\SC(=S)N(NC(=O)c3ccc(O)cc3)C2=O)c2ccccc21", "inhibition": "10.4%"}, {"smiles": "Cc1cnc(C(=O)OCC(=O)N2CCc3ccccc32)cn1", "inhibition": "108% (active)"}, {"smiles": "Cc1ccc(Cn2c(C)nc3c(c2=O)c2nc4ccccc4nc2n3Cc2ccco2)cc1", "inhibition": "55% (active)"}, {"smiles": "Cc1ccc(-c2nc(C#N)c(NCCCn3ccnc3)o2)cc1", "inhibition": "41.3% (active)"}, {"smiles": "Brc1cnc2ccccc2c1N1CCCCC1", "inhibition": "83.3% (active)"}, {"smiles": "CCN(C(=O)COC(=O)c1ccc(COc2ccc3c(C)cc(=O)oc3c2)cc1)C1CCS(=O)(=O)C1", "note": "(stereo unspecified)", "inhibition": "4.73%"}, {"smiles": "O=C1CC2(CCCCC2)Oc2ccc(OCC(=O)N3CCOCC3)cc21", "inhibition": "4.05%"}, {"smiles": "COCC(C)OC(=O)c1c(N)n(CCCN2CCOCC2)c2nc3ccccc3nc12", "note": "(stereo unspecified)", "inhibition": "-0.37%"}, {"smiles": "COc1ccc(C2NC(=O)c3ccccc3N2)cc1", "note": "(stereo unspecified)", "inhibition": "146% (active)"}, {"smiles": "COc1ccc(-c2ccc(C(=O)NCCN3CCOCC3)c3occc23)c(C)c1", "inhibition": "72% (active)"}, {"smiles": "CCCNC(=O)c1c(N)n(-c2ccc(S(N)(=O)=O)cc2)c2nc3ccccc3nc12", "inhibition": "25.9%"}, {"smiles": "Cc1cc(C)c2c(n1)nn1c(-n3ccnc3)cc(C)nc21", "inhibition": "-3.81%"}, {"smiles": "CC(C)OCCCNc1ncnc2c1[nH]c1ccc(F)cc12", "inhibition": "132% (active)"}, {"smiles": "CCC1C(=O)c2ccccc2N(C)C1=O", "note": "(stereo unspecified)", "inhibition": "7.44%"}, {"smiles": "CN(CCc1ccccn1)S(=O)(=O)c1ccc2c3c(cccc13)C(=O)N2", "inhibition": "130% (active)"}, {"smiles": "C=CCn1c(N)c(C(=O)OCC(C)C)c2nc3ccccc3nc21", "inhibition": "73.3% (active)"}, {"smiles": "CN(CCOc1ccccc1)C(=O)c1cc(-c2ccco2)nc2ccccc12", "inhibition": "5.04%"}, {"smiles": "O=C(NCCN1CCN(Cc2ccccc2)CC1)c1cc2c(=O)[nH]c3ccccc3c2s1", "inhibition": "133% (active)"}, {"smiles": "CCc1c(C)nc2cc(C)[nH]n2c1=O", "inhibition": "45.6% (active)"}, {"smiles": "CN(C(=O)c1ccccn1)c1nnc(-c2ccccn2)s1", "inhibition": "618% [above what the read-out allows, likely interference] (active)"}, {"smiles": "Cc1cc(C)c(-c2c(O)c3ccccc3n(C)c2=O)c(C)c1", "inhibition": "78.7% (active)"}, {"smiles": "Cc1nn(-c2ccccc2)nc1C(=O)OCC(=O)N1CCCCC1C", "note": "(stereo unspecified)", "inhibition": "-2.48%"}, {"smiles": "CC(C)n1c(-c2cccs2)nc2ccccc21", "inhibition": "87% (active)"}, {"smiles": "Cc1cc(C)c2nc(-c3ccco3)cc(C(=O)O)c2c1", "inhibition": "3.93%"}, {"smiles": "Cc1ccc(-c2nc3ccccc3[nH]c2=O)cc1", "inhibition": "74.3% (active)"}, {"smiles": "CCc1c(C)nc2cc(-c3cccs3)[nH]n2c1=O", "inhibition": "26.8%"}, {"smiles": "CCOc1c2ccc(C(=O)NC3CCCc4ccccc43)cc2nn1CC", "note": "(stereo unspecified)", "inhibition": "21.6%"}, {"smiles": "CN(C)CCCNC(=O)c1ccc2[nH]c3ccccc3c2c1", "inhibition": "103% (active)"}, {"smiles": "CCCCN(CCCC)CC(O)Cn1c2ccccc2c(=O)c2ccccc21", "note": "(stereo unspecified)", "inhibition": "113% (active)"}]}]}
